Test results as given in PubChem BioAssay (NCI).
About 79,000 compounds went through this panel and 15% of them were active in at least one assay; those are over-represented in the sample as a whole. Active and inactive are the calls of the source. No stated cut-off is given here; in the data, active means growth inhibition above about 70%; inactive means the rest.

Experiments:
[1] = NCI Yeast Anticancer Drug Screen. Data for the rad50 strain (AID 155);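 further: 0% = growth of vehicle-only cultures of the same strain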; settings: S. cerevisiae rad50 strain growth inhibition; at 50.0 µM; active compounds read high
Method in brief: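 Compounds were tested on a yeast strain with an engineered DNA damage repair alteration; the reported value is growth inhibition normalised to vehicle treatment.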

[2] = NCI Yeast Anticancer Drug Screen. Data for the mec2-1 strain (AID 157); settings: S. cerevisiae mec2-1 strain, at 50.0 µM, active compounds read high
Method in brief: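 Readout is yeast growth inhibition, normalised to vehicle-treated controls, in the mec2-1 strain exposed to compound.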

[3] = NCI Yeast Anticancer Drug Screen. Data for the sgs1 mgt1 strain (AID 161);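 further: 0% = growth of cultures given vehicle only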; settings: S. cerevisiae sgs1 mgt1 strain, at 50.0 µM, active compounds read high
Method in brief: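 Percent growth inhibition was derived by comparing compound-exposed mutant yeast with vehicle-exposed cultures. The strain carries alterations in DNA damage repair.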

[4] = NCI Yeast Anticancer Drug Screen. Data for the cln2 rad14 strain (AID 165);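 further: 0% = growth equal to vehicle treated cultures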; settings: S. cerevisiae cln2 rad14 strain, at 50.0 µM, active compounds read high
Method in brief: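 Relative to vehicle controls, growth inhibition of compound-treated cln2 rad14 yeast was recorded.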

[5] = NCI Yeast Anticancer Drug Screen. Data for the bub3 strain (AID 167); settings: S. cerevisiae bub3 mutant strain, at 50.0 µM, active compounds read high
Method in brief: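 Growth of a checkpoint-deficient yeast mutant is measured after compound exposure. Values represent inhibition relative to vehicle.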

[6] = NCI Yeast Anticancer Drug Screen. Data for the mlh1 rad18 strain (AID 175); settings: S. cerevisiae mlh1 rad18 strain growth inhibition; at 50.0 µM; active compounds read high
Method in brief: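 Test agents were incubated with a yeast strain of defined genotype (DNA damage repair defect). Inhibition of growth was derived by comparison with vehicle-exposed cultures.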

Measured: growth inhibition

CCOC(C)C=O (stereo unspecified)
inactive: [1] -3.85% | [2] 19.1% | [3] -21.4% | [4] -36% | [5] -7.6% | [6] -25.9%

Cc1ccc(N=C2C(c3ccccc3)=C(SC3=C(c4ccccc4)C(=Nc4ccc(C)cc4)c4ccccc43)c3ccccc32)cc1
inactive: [1] 12.9% | [2] 0.7% | [3] 3.9% | [4] 15.2% | [5] -3% | [6] -8.65%

CN(C)CCNC(=O)c1cccc2[nH]c(-c3ccncc3)nc12
inactive: [1] 5.9% | [2] -16.2% | [3] -37.4% | [4] -19.9% | [5] -48% | [6] -89.1%

O=[N+]([O-])c1ccc(S(=O)(=O)c2ccc(N=CN3CCCC3)cc2)cc1
inactive: [1] 22.9% | [2] 16.4% | [3] 18.4% | [4] 4.05% | [5] 18% | [6] 23%

COc1ccc2nc3cc(Cl)ccc3c(NC(C)CCCN(C)C)c2n1 (stereo unspecified)
inactive: [1] 44.8% | [2] 42.8% | [3] 64.2% | [4] 31.2% | [5] 46.3% | [6] 65%

O=C(O)CCc1ccsc1
inactive: [1] -17.6% | [2] 4.55% | [3] -21.9% | [4] -28.4% | [5] -10.5% | [6] 4.45%

COC(=O)c1nc(N)nc(C(=O)OC)c1C(=O)C(C)C
inactive: [1] 5.4% | [2] -10.7% | [3] -24.9% | [4] -13.4% | [5] -29% | [6] -1%

O=C(O)/C=C(/Oc1ccccc1)c1ccccc1
inactive: [1] -12.3% | [2] -7.7% | [3] -7.95% | [4] -8.7% | [5] -19.8% | [6] -3.55%

Nc1nc(SCc2ccccc2)c2ncn(Cc3ccccc3)c2n1
inactive: [1] 5.75% | [2] -7.55% | [3] -15.1% | [4] 10.5% | [5] -2.9% | [6] 9.55%

COC(=O)C1CCCC2(C1)OCCO2 (stereo unspecified)
inactive: [1] 15.2% | [2] 5% | [3] -23.1% | [4] -10.2% | [5] -32.7% | [6] -2.75%

CN(C)c1ccccc1C(=O)NNC(=S)Nc1ccccc1
inactive: [1] 20.9% | [2] -1.75% | [3] 42.7% | [4] -13.1% | [5] 30.4% | [6] 19.4%

O=P(OCCCl)(OCCCl)C(c1ccccc1)(c1ccccc1)c1ccccc1
inactive: [1] 63.4% | [2] 35.7% | [4] 36.9% | [5] 38.5% | [6] 65.2%
active: [3] 72.6%

CCOC(=N)CC(=O)Nc1ccccc1CC
inactive: [1] 17.8% | [2] -0.05% | [3] 11.6% | [4] 4.05% | [5] 12.1% | [6] 20.9%

CCC(SC(C)=O)C(=O)O (stereo unspecified)
inactive: [1] 13% | [2] -16.1% | [3] 2.65% | [4] 14.4% | [5] -2.05% | [6] 9.5%

Nc1nc(N)c2ccccc2n1
inactive: [1] -11.3% | [2] 13.8% | [3] -5.2% | [4] -0.5% | [5] -6.9% | [6] -1.7%

CCOC(=O)c1cc2c(nc1N)C(=O)CCC2
inactive: [1] -0.1% | [2] 6.25% | [3] 34.2% | [4] 16.9% | [5] 30.9% | [6] -30.9%

CC(=S)NC=C(C(N)=O)C(N)=O
inactive: [1] 6.65% | [2] 1.05% | [3] 11.7% | [4] 16% | [5] -4.2% | [6] -16.5%

O=C(CN1C(=O)c2ccccc2C1=O)NCC(=O)N(C(=O)NC1CCCCC1)C1CCCCC1
inactive: [1] 23.1% | [2] 2.3% | [3] 27.9% | [4] 11.8% | [5] -3.35% | [6] 5%

O=C(CCl)OC1CCCCC1C1CCCCC1 (stereo unspecified)
inactive: [1] 22.7% | [2] 12.8% | [3] 39.3% | [4] -1.5% | [5] 32% | [6] 39.6%

CC(C)(CCCOc1ccccc1)/C(=N/O)c1ccccc1
inactive: [1] 14.1% | [2] 5.6% | [3] -14.9% | [4] 21.6% | [5] 11.6% | [6] -14.5%

CCCCC(=O)OC[n+]1ccc2c(C)c3[nH]c4ccc(OC)cc4c3c(C)c2c1
active: [1] 87.9% | [2] 91.8% | [3] 90.2% | [4] 89.1% | [5] 87.1% | [6] 91.8%

Nc1c(I)cc(C(=O)O)c(O)c1I
inactive: [1] 2.45% | [2] -26.6% | [3] -15.3% | [4] 4.65% | [5] -5.75% | [6] -9.15%

Clc1nc(N2CCCCC2)c2[nH]cnc2n1
inactive: [1] -35.2% | [2] -6.2% | [3] 6.75% | [4] -9.8% | [5] -1.6% | [6] -0.9%

CCCN(CCC)S(=O)(=O)c1ccc(NC(=O)Oc2ccccc2OC)cc1
inactive: [1] 41.6% | [2] 3.8% | [3] 31.8% | [4] 20.6% | [5] -7.3% | [6] 22.3%

COc1cc2c(cc1OC)C(CC(=O)NN=C(C)C)NCC2 (stereo unspecified)
inactive: [1] -20.6% | [2] -19.6% | [3] -10.2% | [4] 3.1% | [5] -16.8% | [6] -34.2%

[O-]c1c2c(nn1-c1ccc(Cl)cc1)c1ccccc1c[n+]2Cc1ccccc1
inactive: [1] -6.1% | [2] -20.6% | [3] -11.2% | [4] -2.5% | [5] 11.4% | [6] -16.2%

COC(=O)c1cc2c(cc1CC(Cc1ccc3c(c1)CCC3)C(=O)OC)CCC2 (stereo unspecified)
inactive: [1] 27.9% | [2] 1.25% | [3] -21.6% | [4] -34.1% | [5] 3.95% | [6] -4.65%

Oc1ccc(NCc2ccccc2)cc1
inactive: [1] 32.9% | [2] 8.45% | [3] 16.9% | [4] -3.15% | [5] 21.6% | [6] 16.9%

C[N+]1(C(CO)Cc2c[nH]c3ccccc23)Cc2ccccc2C1 (stereo unspecified)
inactive: [1] 10.6% | [2] 14.6% | [3] -19.1% | [4] -8.35% | [5] -65.5% | [6] -5.7%

O=C(Nc1ccccc1[N+](=O)[O-])OCc1ccccc1
inactive: [1] -10.7% | [2] 10.4% | [3] 13.5% | [4] 10.1% | [5] 1.6% | [6] 8.2%

CCCCCCCCCCCCCCCCCCCCc1ccccc1
inactive: [1] 25.9% | [2] 10.3% | [3] 1.2% | [4] 12.7% | [5] -14.2% | [6] 26.4%

Nc1cccc(/C=C/c2cccc([N+](=O)[O-])c2)c1
inactive: [1] 18.2% | [2] 37.5% | [3] 12.8% | [4] 4% | [5] 60.3% | [6] 30.2%

CON(C)c1nc2ccccc2o1
inactive: [1] -22.1% | [2] -8.45% | [3] -9% | [4] -16.8% | [5] -2.3% | [6] -17.6%

Cc1ccc(OCC2OC(n3cnc4nc(Nc5ccc(Cl)c(Cl)c5)nc(Cl)c43)CC2Oc2ccc(C)cc2)cc1 (stereo unspecified)
inactive: [1] 6.9% | [2] 10.8% | [3] -40.2% | [4] 14.1% | [5] -20.3% | [6] -33%

Cc1ccc(N2CCN(CCC(=O)O)CC2)cc1
inactive: [1] -1.15% | [2] 8.8% | [3] 0.75% | [4] -3.85% | [5] -41.6% | [6] 22.4%

C=C(CCl)CCl
inactive: [1] 42.4% | [2] 12.2% | [3] 39.1% | [4] 12.5% | [5] 46.3% | [6] 36.5%

CCOC(=O)C1CC(C)CC1=O (stereo unspecified)
inactive: [1] 5.7% | [2] -2.6% | [3] -4.6% | [4] -4.4% | [5] 1.35% | [6] 0.2%

CC1(C)N=C(N)N=C(N)N1c1cccc(/C=C/c2ccc([N+](=O)[O-])cc2)c1
inactive: [1] 2.45% | [2] -7.35% | [3] -6.1% | [4] -43% | [5] -3.3% | [6] 9.75%

CC(=O)NC(C(=O)O)C(C)(C)S (stereo unspecified)
inactive: [1] -1.85% | [2] -48.9% | [3] -4.7% | [4] 26.8% | [5] -33.2% | [6] 8.95%

CCCCCCCCc1cc(CN2CCOCC2)c(O)c(CN2CCOCC2)c1
inactive: [1] 25.1% | [2] 14.6% | [3] 22.2% | [4] 24.4% | [5] 12.8% | [6] 21.6%

O=C(O)c1ccccc1CC(Cc1ccccc1)C(=O)O (stereo unspecified)
inactive: [1] -14.7% | [2] -3.4% | [3] -10.9% | [4] -8.5% | [5] -12.4% | [6] 14%
